# Results reported in PubChem BioAssay (EPA / NIEHS).
# Calls of active or inactive are those of the source. Rule for the calls: active = hit-call score of the fitted dose curve at least 0.9, where 1 is the maximum; inactive = score below 0.9.
# Experiments:
# [1] = CEETOX_H295R_PROG: CeeTox H295R High-throughput Steroidogenesis Assay for Progesterone (PROG) (AID 2283442); conditions: actives raise or lower the signal;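 for AC50: human H295R adrenal cells primed with 10 µM forskolin before dosing; progesterone secreted into medium by H295R cells measured by HPLC-MS/MS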
# In short: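 Adrenal H295R line, forskolin-stimulated (10 uM, 48 h) before dosing. 48 h exposure, 0.1% DMSO vehicle. Secreted progesterone by reverse-phase HPLC with ESI+ MS/MS quantification; DMSO-normalised bidirectional curve fit.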
# [2] = read-out: Tumor necrosis factor receptor superfamily member 6 (Homo sapiens) (UniProt P25445); assay: LTEA_HepaRG_FAS: Life Technologies and Expression Analysis (LTEA) Assay for Fas cell surface death receptor (FAS) using HepaRG (AID 2283447); conditions: mRNA level, 48 h; actives raise or lower the signal
# In short: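 Differentiated HepaRG cells in serum-free induction medium were exposed 48 h to 8 half-log concentrations up to 100 uM in 0.5% DMSO, in duplicate. FAS mRNA was measured by qRT-PCR normalised to ACTB, GAPDH and POLR2A; bidirectional fit versus DMSO.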
# [3] = read-out: Fatty acid synthase (Homo sapiens) (UniProt P49327); assay: LTEA_HepaRG_FASN: Life Technologies and Expression Analysis (LTEA) Assay for Fatty Acid Synthase (FASN) using HepaRG (AID 2283448); conditions: mRNA level, 48 h; actives raise or lower the signal
# In short: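 Differentiated human HepaRG cells were exposed for 48 h in serum-free induction medium to eight half-log concentrations up to 100 uM in 0.5% DMSO, in duplicate. FASN mRNA was quantified by TaqMan qRT-PCR, normalized to ACTB/GAPDH/POLR2A, and fitted bidirectionally against DMSO.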
# [4] = read-out: Cyclin D2 (CCND2), CCND2 (gene 894); assay: LTEA_HepaRG_CCND2: Life Technologies and Expression Analysis (LTEA) Assay for Cyclin D2 (CCND2) using HepaRG (AID 2283449); conditions: mRNA level, 48 h; actives raise or lower the signal;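 note: CCND2 transcript measured by TaqMan qRT-PCR and normalised to three housekeeping genes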
# In short: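 Chemicals in 0.5% DMSO, eight half-log concentrations from 100 uM top, were applied in duplicate for 48 h to human HepaRG cells in serum-free induction medium. CCND2 mRNA by TaqMan qRT-PCR, normalised to ACTB/GAPDH/POLR2A; bidirectional fit versus DMSO.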
# [5] = read-out: Cyclin Dependent Kinase Inhibitor 1A (CDKN1A), CDKN1A (gene 1026); assay: LTEA_HepaRG_CDKN1A: Life Technologies and Expression Analysis (LTEA) Assay for Cyclin Dependent Kinase Inhibitor 1A (CDKN1A) using HepaRG (AID 2283450); conditions: mRNA level, 48 h; actives raise or lower the signal
# In short: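 Cryopreserved HepaRG cells were plated and cultured 48 h, then switched to serum-free induction medium. Chemicals (eight half-log concentrations, top 100 uM, 0.5% DMSO) were applied for 48 h. Lysates underwent qRT-PCR for CDKN1A with housekeeping normalization.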
# [6] = read-out: Cyclin D1 (CCND1), CCND1 (gene 595); assay: LTEA_HepaRG_CCND1: Life Technologies and Expression Analysis (LTEA) Assay for Cyclin D1 (CCND1) using HepaRG (AID 2283451); conditions: mRNA level, 48 h; actives raise or lower the signal
# In short: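 Human liver HepaRG line; 48 h dosing, 8 conc. ≤100 uM, 0.5% DMSO; TaqMan qRT-PCR mRNA, 3 housekeeping genes; bidirectional curve fit vs DMSO.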
# [7] = read-out: catalase (CAT), CAT (gene 847); assay: LTEA_HepaRG_CAT: Life Technologies and Expression Analysis (LTEA) Assay for catalase (CAT) using HepaRG (AID 2283452); conditions: mRNA level, 48 h; actives raise or lower the signal
# In short: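 HepaRG cells in serum-free induction medium, 0.5% DMSO vehicle, exposed 48 h in duplicate over 8 half-log concentrations from 100 uM. CAT mRNA measured by qRT-PCR, normalized to ACTB, GAPDH, POLR2A; bidirectional fit versus DMSO.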
# [8] = read-out: flavin-containing dimethylaniline monooxygenases 3 (FMO3), FMO3 (gene 2328); assay: LTEA_HepaRG_FMO3: Life Technologies and Expression Analysis (LTEA) Assay for flavin-containing dimethylaniline monooxygenases 3 (FMO3) using HepaRG (AID 2283453); conditions: mRNA level, 48 h; actives raise or lower the signal;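 for AC50: FMO3 transcript by TaqMan qRT-PCR normalized to ACTB GAPDH and POLR2A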
# In short: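 HepaRG, 48 h exposure, 8-pt half-log series from 100 uM, 0.5% DMSO vehicle, duplicates; FMO3 transcript by Fluidigm TaqMan qRT-PCR, housekeeping-normalized; gain/loss fit vs DMSO.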
# [9] = CEETOX_H295R_ESTRADIOL: CeeTox H295R High-throughput Steroidogenesis Assay for Estradiol (AID 2283440); conditions: actives raise or lower the signal;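 note: estradiol secreted into medium quantified by LC-MS/MS after dansyl derivatisation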
# In short: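 Following OECD 456 with minor changes, H295R cells received 10 uM forskolin for 48 h and then test chemical for 48 h. Hormone output was read by HPLC-MS/MS, with cytotoxic concentrations diluted until MTT viability reached ≥70%.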
# [10] = CEETOX_H295R_ESTRONE: CeeTox H295R High-throughput Steroidogenesis Assay for Estrone (AID 2283441); conditions: actives raise or lower the signal;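 note: estrone secreted into medium measured by LC-MS/MS after dansyl derivatization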
# In short: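 H295R cells; 48 h forskolin (10 uM) prestimulation; 48 h compound exposure, 0.1% DMSO final. Medium estrone: MTBE extraction, dansyl derivatization, HPLC-MS/MS. Bidirectional fit vs DMSO.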
# Fatty acid synthase (Homo sapiens), sequence (P49327 whole entry, looked up): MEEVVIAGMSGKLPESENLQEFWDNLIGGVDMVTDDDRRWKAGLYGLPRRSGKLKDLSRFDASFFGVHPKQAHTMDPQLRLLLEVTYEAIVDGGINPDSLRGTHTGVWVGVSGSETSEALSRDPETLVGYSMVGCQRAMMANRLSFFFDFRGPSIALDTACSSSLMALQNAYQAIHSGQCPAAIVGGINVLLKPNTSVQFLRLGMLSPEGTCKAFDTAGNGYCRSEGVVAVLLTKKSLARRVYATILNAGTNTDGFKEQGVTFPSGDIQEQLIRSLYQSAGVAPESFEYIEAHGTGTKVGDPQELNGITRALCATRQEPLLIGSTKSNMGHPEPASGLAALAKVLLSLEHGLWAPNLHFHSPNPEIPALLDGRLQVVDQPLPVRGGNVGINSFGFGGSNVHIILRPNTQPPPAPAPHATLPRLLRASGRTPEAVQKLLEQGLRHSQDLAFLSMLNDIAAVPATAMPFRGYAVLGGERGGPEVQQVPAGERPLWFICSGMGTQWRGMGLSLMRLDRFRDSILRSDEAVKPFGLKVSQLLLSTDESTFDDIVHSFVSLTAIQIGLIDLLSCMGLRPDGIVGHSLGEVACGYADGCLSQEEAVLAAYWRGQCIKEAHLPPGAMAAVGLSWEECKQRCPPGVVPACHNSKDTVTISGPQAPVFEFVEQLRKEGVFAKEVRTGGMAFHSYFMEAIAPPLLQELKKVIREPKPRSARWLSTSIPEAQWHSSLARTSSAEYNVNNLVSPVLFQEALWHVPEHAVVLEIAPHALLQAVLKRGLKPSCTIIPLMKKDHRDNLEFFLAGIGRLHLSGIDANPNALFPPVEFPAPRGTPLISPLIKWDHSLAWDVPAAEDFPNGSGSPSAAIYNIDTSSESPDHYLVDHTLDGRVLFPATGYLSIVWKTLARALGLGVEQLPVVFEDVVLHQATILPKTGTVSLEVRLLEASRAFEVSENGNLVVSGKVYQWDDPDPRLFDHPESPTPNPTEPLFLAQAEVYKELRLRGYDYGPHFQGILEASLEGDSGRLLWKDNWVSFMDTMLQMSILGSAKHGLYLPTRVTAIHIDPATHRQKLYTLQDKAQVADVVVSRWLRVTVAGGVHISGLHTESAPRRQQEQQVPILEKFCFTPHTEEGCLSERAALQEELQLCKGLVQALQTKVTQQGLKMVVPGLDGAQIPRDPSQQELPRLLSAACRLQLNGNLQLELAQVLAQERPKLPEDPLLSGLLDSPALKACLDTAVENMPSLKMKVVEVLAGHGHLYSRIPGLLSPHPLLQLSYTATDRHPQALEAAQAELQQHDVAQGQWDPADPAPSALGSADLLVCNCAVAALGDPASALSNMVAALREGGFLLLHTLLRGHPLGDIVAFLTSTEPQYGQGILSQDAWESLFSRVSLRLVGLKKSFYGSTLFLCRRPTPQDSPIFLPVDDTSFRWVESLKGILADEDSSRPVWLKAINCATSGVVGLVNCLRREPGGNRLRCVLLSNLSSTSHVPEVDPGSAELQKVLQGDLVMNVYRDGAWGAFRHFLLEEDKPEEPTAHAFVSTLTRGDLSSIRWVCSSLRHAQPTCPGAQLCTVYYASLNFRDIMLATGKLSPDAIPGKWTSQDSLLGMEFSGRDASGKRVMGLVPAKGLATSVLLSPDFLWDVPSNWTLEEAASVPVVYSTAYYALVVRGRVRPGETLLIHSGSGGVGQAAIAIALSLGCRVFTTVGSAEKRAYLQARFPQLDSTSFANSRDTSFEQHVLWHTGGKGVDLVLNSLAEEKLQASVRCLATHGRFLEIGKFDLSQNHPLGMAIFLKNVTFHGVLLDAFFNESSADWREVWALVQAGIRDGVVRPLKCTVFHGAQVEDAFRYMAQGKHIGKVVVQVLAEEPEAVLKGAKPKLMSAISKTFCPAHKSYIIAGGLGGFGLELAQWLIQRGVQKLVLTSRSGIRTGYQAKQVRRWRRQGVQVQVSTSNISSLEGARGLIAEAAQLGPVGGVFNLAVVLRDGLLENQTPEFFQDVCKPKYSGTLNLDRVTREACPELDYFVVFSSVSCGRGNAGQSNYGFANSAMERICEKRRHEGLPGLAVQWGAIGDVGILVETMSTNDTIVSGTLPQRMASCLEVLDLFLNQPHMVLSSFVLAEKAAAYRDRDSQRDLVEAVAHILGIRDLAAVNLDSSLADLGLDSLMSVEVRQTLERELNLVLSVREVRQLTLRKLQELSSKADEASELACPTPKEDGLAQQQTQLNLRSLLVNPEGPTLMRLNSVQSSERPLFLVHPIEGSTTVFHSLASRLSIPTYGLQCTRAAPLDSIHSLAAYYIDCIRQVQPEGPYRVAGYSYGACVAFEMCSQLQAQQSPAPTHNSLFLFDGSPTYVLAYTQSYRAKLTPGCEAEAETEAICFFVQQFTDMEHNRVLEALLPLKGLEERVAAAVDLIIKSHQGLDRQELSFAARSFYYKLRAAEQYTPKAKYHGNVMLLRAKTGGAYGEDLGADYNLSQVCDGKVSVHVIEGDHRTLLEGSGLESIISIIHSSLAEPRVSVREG
SMILES,outcome [1],outcome [2],outcome [3],outcome [4],outcome [5],outcome [6],outcome [7],outcome [8],outcome [9],outcome [10],AC50 [1],AC50 [8]
COc1cccc(C(=O)NN(C(=O)c2cc(C)cc(C)c2)C(C)(C)C)c1C,inactive,inactive,inactive,inactive,inactive,inactive,inactive,inactive,–,–,–,–
CCc1cccc(C)c1N(C(=O)CCl)C(C)COC (stereo not given),inactive,inactive,inactive,inactive,inactive,inactive,inactive,inactive,–,–,–,–
CNC(=O)ON=C(SC)C(=O)N(C)C,inactive,inactive,inactive,inactive,inactive,inactive,inactive,inactive,inactive,inactive,–,–
CCC(CC)Nc1c([N+](=O)[O-])cc(C)c(C)c1[N+](=O)[O-],–,inactive,inactive,inactive,inactive,inactive,inactive,inactive,–,–,–,–
CCOP(=O)(NC(C)C)Oc1ccc(SC)c(C)c1 (stereo not given),–,inactive,inactive,–,inactive,inactive,inactive,inactive,–,–,32.2 µM (active),–
CCCCN(CC)c1c([N+](=O)[O-])cc(C(F)(F)F)cc1[N+](=O)[O-],inactive,inactive,inactive,inactive,inactive,inactive,inactive,inactive,–,–,–,–
CNC(=O)Oc1cccc2c1OC(C)(C)O2,–,inactive,inactive,–,–,inactive,inactive,inactive,–,–,4.74 µM (active),–
CC(C1CC1)C(O)(Cn1cncn1)c1ccc(Cl)cc1 (stereo not given),–,inactive,inactive,inactive,–,inactive,inactive,–,–,–,2.23 µM (active),77.7 µM (active)
CC1(C(=O)Nc2ccc(O)c(Cl)c2Cl)CCCCC1,–,inactive,–,inactive,inactive,inactive,inactive,inactive,–,–,7.63 µM (active),–
CNC(=O)ON=C(C)SC,inactive,inactive,inactive,inactive,–,inactive,inactive,inactive,–,–,–,–
COP(=O)(NC(C)=O)SC (stereo not given),inactive,inactive,inactive,–,–,inactive,inactive,inactive,–,–,–,–
C#CCC1=C(C)C(OC(=O)C2C(C=C(C)C)C2(C)C)CC1=O (stereo not given),inactive,inactive,inactive,inactive,inactive,inactive,inactive,inactive,–,–,–,–
CN(C)NC(=O)CCC(=O)O,inactive,inactive,inactive,inactive,inactive,inactive,inactive,inactive,–,–,–,–
COc1ccc(C(=CC(=O)N2CCOCC2)c2ccc(Cl)cc2)cc1OC,inactive,inactive,inactive,inactive,inactive,inactive,inactive,inactive,–,–,–,–
CCCSP(=O)(OCC)Oc1ccc(Br)cc1Cl (stereo not given),inactive,inactive,inactive,inactive,inactive,inactive,inactive,inactive,–,–,–,–
CCCSP(=O)(OCC)SCCC,inactive,inactive,inactive,inactive,–,inactive,inactive,inactive,–,–,–,–
